The results in this text go back to paper PMC11006913.

Test in all cases: PBM; 200 nM protein, PBS
What all share (details): dsDNA, one strand shown

The target of experiment [1] is NKX3-2 (Homo sapiens, UniProt P78367 192-278, P234S).
Experiment [2] addresses NKX3-2 (Homo sapiens, UniProt P78367 192-278).
In experiment [3] the target is HOXD13 (Homo sapiens, UniProt P35453 263-343, T313A).
For experiment [4], the target named is HOXD13 (Homo sapiens, UniProt P35453 263-343, T313R).
Experiment [5] has as its target HOXD13 (Homo sapiens, UniProt P35453 263-343).
Another experiment has as its target CRX (Homo sapiens, UniProt O43186 26-111, R41L).
The target in experiment [6] is T1, SIX6 (Homo sapiens, UniProt O95475 114-200, L167I).
T1 sequence: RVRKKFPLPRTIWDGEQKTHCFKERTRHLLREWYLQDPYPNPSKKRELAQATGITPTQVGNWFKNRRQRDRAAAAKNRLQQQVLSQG

For experiment [7], the target named is T2, SIX6 (Homo sapiens, UniProt O95475 114-200, L143V).
T2 sequence: T1 sequence with L30V, I54L

The target in experiment [8] is T3, SIX6 (Homo sapiens, UniProt O95475 114-200, H141N).
T3 sequence: T1 sequence with H28N, I54L

Experiment [9] concerns the target T4, SIX6 (Homo sapiens, UniProt O95475 114-200, L167M).
T4 sequence: T1 sequence with I54M

In experiment [10] the target is T5, SIX6 (Homo sapiens, UniProt O95475 114-200, L143M).
T5 sequence: T1 sequence with L30M, I54L

The target in experiment [11] is T6, SIX6 (Homo sapiens, UniProt O95475 114-200, L143I).
T6 sequence: T1 sequence with L30I, I54L

Experiment [12] concerns the target T7, SIX6 (Homo sapiens, UniProt O95475 114-200, T165G).
T7 sequence: T1 sequence with T52G, I54L

Experiment [13] deals with T8, SIX6 (Homo sapiens, UniProt O95475 114-200, T139Q).
T8 sequence: T1 sequence with T26Q, I54L

The target in experiment [14] is T9, SIX6 (Homo sapiens, UniProt O95475 114-200, T165A).
T9 sequence: T1 sequence with T52A, I54L

Experiment [15] concerns the target T10, SIX6 (Homo sapiens, UniProt O95475 114-200, L167V).
T10 sequence: T1 sequence with I54V

In experiment [16] the target is T11, SIX6 (Homo sapiens, UniProt O95475 114-200).
T11 sequence: T1 sequence with I54L

In a further experiment the target is T12, NKX2-6 (Homo sapiens, UniProt A6NCS4 118-204, R150C).
T12 sequence: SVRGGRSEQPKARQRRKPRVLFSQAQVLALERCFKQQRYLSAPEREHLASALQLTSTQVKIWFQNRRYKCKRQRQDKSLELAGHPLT

Residue numbers refer to the chain shown, from its start.

Sequence of HOXD13 (Homo sapiens, UniProt P35453 263-343, T313A) (P35453 263-343 T313A): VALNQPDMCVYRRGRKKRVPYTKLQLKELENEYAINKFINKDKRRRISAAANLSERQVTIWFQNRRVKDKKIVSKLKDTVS
Sequence of HOXD13 (Homo sapiens, UniProt P35453 263-343, T313R) (P35453 263-343 T313R): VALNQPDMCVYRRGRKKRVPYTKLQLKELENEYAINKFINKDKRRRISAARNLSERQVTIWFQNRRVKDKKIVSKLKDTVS
Sequence of NKX3-2 (Homo sapiens, UniProt P78367 192-278) (P78367 192-278): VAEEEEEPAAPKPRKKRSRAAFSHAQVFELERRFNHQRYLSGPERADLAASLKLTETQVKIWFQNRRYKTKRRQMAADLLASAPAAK
Sequence of NKX3-2 (Homo sapiens, UniProt P78367 192-278, P234S) (P78367 192-278 P234S): as the sequence (P78367 192-278) above, with P43S counted along it
Sequence of HOXD13 (Homo sapiens, UniProt P35453 263-343) (P35453 263-343): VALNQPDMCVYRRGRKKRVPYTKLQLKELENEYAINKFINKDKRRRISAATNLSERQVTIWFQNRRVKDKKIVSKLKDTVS
Sequence of CRX (O43186 26-111 R41L): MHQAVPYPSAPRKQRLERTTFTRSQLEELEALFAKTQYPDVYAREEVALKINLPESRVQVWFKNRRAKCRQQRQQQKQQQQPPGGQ

Turning to CTAATTAC, the binding signal in the experiment with NKX3-2 [1] is 11.6 upbm affinity estimate (log intensity, higher = more binding, comparable within an allelic series); in the experiment with NKX3-2 [2] it was 11.7 upbm affinity estimate (log intensity, higher = more binding, comparable within an allelic series).

Regarding CAATTAAC, the binding signal with HOXD13 [3] was 11.6 upbm affinity estimate (log intensity, higher = more binding, comparable within an allelic series).

Take ACTAATTG: the binding signal with NKX3-2 [1] is 11.8 upbm affinity estimate (log intensity, higher = more binding, comparable within an allelic series); with NKX3-2 [2], 11.8 upbm affinity estimate (log intensity, higher = more binding, comparable within an allelic series).

As for CAATTAAA, the binding signal in the experiment with HOXD13 [4] was 10.7 upbm affinity estimate (log intensity, higher = more binding, comparable within an allelic series); in the experiment with HOXD13 [5], 11.7 upbm affinity estimate (log intensity, higher = more binding, comparable within an allelic series); with HOXD13 [3], 11.7 upbm affinity estimate (log intensity, higher = more binding, comparable within an allelic series).

Consider AATTAATC, for which the binding signal in the experiment with CRX is 12.5 upbm affinity estimate (log intensity, higher = more binding, comparable within an allelic series).

For the sequence CCAGGTCC, the binding signal with SIX6 [6] was 9.09 upbm affinity estimate (log intensity, higher = more binding, comparable within an allelic series); with SIX6 [7] it was 8.75 upbm affinity estimate (log intensity, higher = more binding, comparable within an allelic series); in the experiment with SIX6 [8] it was 8.99 upbm affinity estimate (log intensity, higher = more binding, comparable within an allelic series); with SIX6 [9], 8.79 upbm affinity estimate (log intensity, higher = more binding, comparable within an allelic series); in the experiment with SIX6 [10], 9.02 upbm affinity estimate (log intensity, higher = more binding, comparable within an allelic series); with SIX6 [11], 8.99 upbm affinity estimate (log intensity, higher = more binding, comparable within an allelic series). The binding signal with SIX6 [12] was 9.06 upbm affinity estimate (log intensity, higher = more binding, comparable within an allelic series); in the experiment with SIX6 [13], 9.28 upbm affinity estimate (log intensity, higher = more binding, comparable within an allelic series); in the experiment with HOXD13 [4], 9.45 upbm affinity estimate (log intensity, higher = more binding, comparable within an allelic series); with SIX6 [14], 9.07 upbm affinity estimate (log intensity, higher = more binding, comparable within an allelic series); with HOXD13 [5], 9.43 upbm affinity estimate (log intensity, higher = more binding, comparable within an allelic series); in the experiment with SIX6 [15] it was 9 upbm affinity estimate (log intensity, higher = more binding, comparable within an allelic series). The binding signal with SIX6 [16] was 9.04 upbm affinity estimate (log intensity, higher = more binding, comparable within an allelic series); with HOXD13 [3] it was 9.65 upbm affinity estimate (log intensity, higher = more binding, comparable within an allelic series).

Turning to GGCAGGCC, the binding signal in the experiment with NKX2-6 was 9.24 upbm affinity estimate (log intensity, higher = more binding, comparable within an allelic series); with HOXD13 [4], 9.41 upbm affinity estimate (log intensity, higher = more binding, comparable within an allelic series); with HOXD13 [5], 9.41 upbm affinity estimate (log intensity, higher = more binding, comparable within an allelic series); in the experiment with HOXD13 [3] it was 9.35 upbm affinity estimate (log intensity, higher = more binding, comparable within an allelic series).

CCAATTAA: the binding signal was 10.8 upbm affinity estimate (log intensity, higher = more binding, comparable within an allelic series) in the experiment with HOXD13 [4]; 11.9 upbm affinity estimate (log intensity, higher = more binding, comparable within an allelic series) with HOXD13 [5]; 11.8 upbm affinity estimate (log intensity, higher = more binding, comparable within an allelic series) in the experiment with HOXD13 [3]; 11.7 upbm affinity estimate (log intensity, higher = more binding, comparable within an allelic series) with NKX3-2 [1]; 11.8 upbm affinity estimate (log intensity, higher = more binding, comparable within an allelic series) in the experiment with NKX3-2 [2].

For the sequence GGCAATTA, the binding signal was 11.8 upbm affinity estimate (log intensity, higher = more binding, comparable within an allelic series) with NKX3-2 [1] and 11.9 upbm affinity estimate (log intensity, higher = more binding, comparable within an allelic series) with NKX3-2 [2].

ATTAATAG: the binding signal in the experiment with HOXD13 [4] is 10.9 upbm affinity estimate (log intensity, higher = more binding, comparable within an allelic series); with HOXD13 [5], 11.8 upbm affinity estimate (log intensity, higher = more binding, comparable within an allelic series); in the experiment with HOXD13 [3], 11.8 upbm affinity estimate (log intensity, higher = more binding, comparable within an allelic series).

As for CTTGCGGC, the binding signal with NKX3-2 [1] is 10.7 upbm affinity estimate (log intensity, higher = more binding, comparable within an allelic series); with NKX3-2 [2] it was 10.6 upbm affinity estimate (log intensity, higher = more binding, comparable within an allelic series).

On to CCGAGCGG, for which, in the experiment with NKX2-6, the binding signal was 9.43 upbm affinity estimate (log intensity, higher = more binding, comparable within an allelic series).

GACAATTA: in the experiment with NKX2-6, the binding signal is 11 upbm affinity estimate (log intensity, higher = more binding, comparable within an allelic series).

With GGAGCGCA, the binding signal with SIX6 [6] is 8.88 upbm affinity estimate (log intensity, higher = more binding, comparable within an allelic series); with SIX6 [7], 8.9 upbm affinity estimate (log intensity, higher = more binding, comparable within an allelic series); with SIX6 [8], 8.88 upbm affinity estimate (log intensity, higher = more binding, comparable within an allelic series); with SIX6 [9], 8.87 upbm affinity estimate (log intensity, higher = more binding, comparable within an allelic series); with SIX6 [10], 8.97 upbm affinity estimate (log intensity, higher = more binding, comparable within an allelic series); with SIX6 [11] it was 8.85 upbm affinity estimate (log intensity, higher = more binding, comparable within an allelic series). The binding signal in the experiment with SIX6 [12] is 8.87 upbm affinity estimate (log intensity, higher = more binding, comparable within an allelic series); in the experiment with SIX6 [13] it was 8.78 upbm affinity estimate (log intensity, higher = more binding, comparable within an allelic series); in the experiment with SIX6 [14] it was 8.96 upbm affinity estimate (log intensity, higher = more binding, comparable within an allelic series); in the experiment with SIX6 [15] it was 8.93 upbm affinity estimate (log intensity, higher = more binding, comparable within an allelic series); with SIX6 [16] it was 8.87 upbm affinity estimate (log intensity, higher = more binding, comparable within an allelic series).

As for GAGGGGGC, the binding signal in the experiment with CRX is 8.14 upbm affinity estimate (log intensity, higher = more binding, comparable within an allelic series).

As to ATTAATGC, in the experiment with CRX, the binding signal was 11 upbm affinity estimate (log intensity, higher = more binding, comparable within an allelic series).

Turning to CCCAGGCG, the binding signal is 10.6 upbm affinity estimate (log intensity, higher = more binding, comparable within an allelic series) with NKX3-2 [1] and 10.6 upbm affinity estimate (log intensity, higher = more binding, comparable within an allelic series) with NKX3-2 [2].
